This is part of a sample that, as a whole, favours compounds with a hit. Of some 83,000 tested, about 20% had one in any assay.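 Compound tested at a single concentration for 48 hours in 96-well plates; a percent growth value below 10 was scored as active.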 A number with no mark means an inactive call. Calls of active or inactive are those of the source.

Common to all, as to assay: NCI-60 one-dose screen, 48 h (100 = growth as untreated, 0 = no growth, -100 = all killed)
What all share (conditions): 10 µM

For experiment [1], the system named is NCI-H23 lung.
The test system of experiment [2] is NCI-H226 lung.
The test system of experiment [3] is NCI-H460 lung.
For experiment [4], the system named is HOP-92 NSCLC.
For experiment [5], the system named is NCI-H522 lung.
In experiment [6] the test system is A549/ATCC NSCLC.
Experiment [7] relates to 786-0 renal.
Experiment [8] has as its system COLO 205 colon.
The subject of experiment [9] is HOP-62 NSCLC.
Experiment [10] relates to NCI-H322M lung.

`O=C(CNc1nc(-c2ccccc2)cs1)Nc1ccc(Br)cc1`: the growth in experiment [1] is -90.8% (active); in [2], -58.6% (active); in [3], -61.5% (active); in experiment [4], -71.5% (active); in [5], -77.8% (active); in experiment [6], -82.3% (active). Moreover, the figures for the growth in [7] and in experiment [8] were -73.2% (active) and -77.4% (active), respectively.
In the case of `O=C(Nc1cccc([N+](=O)[O-])c1)Nc1cccc([N+](=O)[O-])c1`, the growth in experiment [1] was 65.5%; in experiment [2], 74.4%; in [9], 92.7%; in [3] it was 70.5%; in experiment [4], 80.4%; in experiment [5], 64.8%. Further, the growth in experiment [6] is 82.2%; in experiment [7], 74%; in [8], 121%.
On to `CN1CCN(c2ccc(Nc3nc(NCCCNC(=O)c4ccc(Cl)cc4)c4sccc4n3)cc2)CC1`, for which the growth in experiment [1] was 81.9%; in experiment [2], 79.3%; in experiment [3], 88.9%; in experiment [4] it was 34.1%; in [5], 103%; in experiment [6], 87.8%. Moreover, the values for the growth in experiment [7] and in experiment [8] were -4.27% (active) and 92.5%, respectively.
As for `O=C1Nc2cc(Cl)ccc2/C1=C/c1cccc(OCc2ccccc2)c1`, the growth in experiment [1] was 11.9%; in experiment [2] it was 21.9%; in [9], 0.755% (active); in experiment [3], 3.73% (active); in [4] it was -6.89% (active); in [5], -63% (active). In addition, the growth was 5.95% (active) in experiment [6], -12% (active) in [7] and -22.8% (active) in experiment [8].
`Cc1noc2c(Cc3ccccc3)nn(CC(=O)N/N=C/c3ccc(Br)cc3)c(=O)c12`: the growth in [1] is 69.9%; in [10], 102%; in experiment [9] it was 43.3%; in [3], 13.1%; in experiment [4], 35.1%; in [5] it was 74.4%. Also, the growth is 18.1% in experiment [6], -24.9% (active) in experiment [7] and 39.7% in experiment [8].
`COc1ccc(-c2ccc(/C=N/NC(=O)c3[nH]c4ccc(Br)cc4c3-c3ccccc3)o2)cc1`: the growth in experiment [1] is 50%; in experiment [2], 44.1%; in experiment [10], 70.4%; in [3], 16.8%; in experiment [4], 85.9%; in [5], -44.1% (active). Also, the growth in experiment [7] is 34.9%; in experiment [8], 63.1%.
Regarding `CN1CCO/C1=C(/NC(=O)c1ccc(Cl)cc1)[P+](c1ccccc1)(c1ccccc1)c1ccccc1`, the growth in experiment [1] was 84.5%; in [2], 89.3%; in experiment [9], 95%; in experiment [3], 94.1%; in [4], 60.9%; in experiment [5], 58.4%. The growth in experiment [7] was 103%; in experiment [8] it was 68.9%.
`COc1ccc(/C=C/C(=O)c2ccc(NC(=O)CN3C(=O)NC(C)(c4ccccc4)C3=O)cc2)cc1` (configuration not stated): the growth in experiment [1] is 83.8%; in [2], 80.3%; in experiment [3] it was 102%; in experiment [4], 120%; in [5] it was 86.8%; in experiment [6], 85.9%. In addition, the values for the growth in [7] and in experiment [8] were 81.2% and 106%, respectively.
For `CC(=O)Nc1ccc(-c2cn(-c3cccc(C(=O)Nc4ccc(Cl)c(C(F)(F)F)c4)c3)nn2)cn1`, the growth in experiment [1] was -67.6% (active); in experiment [2], -72.8% (active); in experiment [9] it was -60.2% (active); in experiment [3] it was -73.3% (active); in [4], -30.8% (active); in experiment [5], -63.2% (active). The values for the growth in [6], in experiment [7] and in experiment [8] were -43.4% (active), -34.4% (active) and -40.9% (active), respectively.
For the molecule `COc1ccc(C(=O)Nc2sc3c(c2C#N)CCC(=O)C3)cc1C(F)(F)F`, the growth in experiment [1] is -13.7% (active); in [2], 6.58% (active); in [10], 85.9%; in [3], 0.213% (active); in [4], -30.9% (active); in experiment [5] it was -64.4% (active). In addition, the figures for the growth in experiment [6], in [7] and in experiment [8] were 25.5%, 7.91% (active) and -89.1% (active), respectively.
`CN1CCN(c2ccc(C(=O)/C=C/c3ccc(OC(F)F)cc3)cc2)CC1`: the growth is 27.8% in experiment [1]; 27.7% in experiment [2]; 70.6% in [10]; 49.2% in experiment [3]; 61.6% in experiment [4]; 83.5% in experiment [5]. In addition, the growth in experiment [6] was 40.2%; in experiment [7] it was 61.6%; in [8], 34.8%.
Turning to `Cc1ccc(S(=O)(=O)c2nc(-c3ccccc3)oc2S(=O)(=O)CC(=O)N2CCCC2)cc1`, the growth in [1] was -77.9% (active); in experiment [2], 56.3%; in experiment [9], 78.3%; in [3] it was 26.4%; in [4], -85.6% (active); in [5], -96.3% (active). Moreover, the growth is 63.4% in experiment [6], -57.3% (active) in [7] and -93.2% (active) in experiment [8].
With `Clc1ccc2c(N/N=C/c3c[nH]c4ccc(Br)cc34)ccnc2c1`, the growth was -85.4% (active) in experiment [1]; -64.4% (active) in [2]; -59.1% (active) in experiment [9]; 9.83% (active) in experiment [3]; -69.1% (active) in [4]; -66.9% (active) in [5]. The growth in [6] was 1.71% (active); in [7] it was -54.7% (active); in experiment [8], -44% (active).
In the case of `CC(C)c1ccc(C(=O)Nc2sc3c(c2C(N)=O)CCC(=O)C3=O)cc1`, the growth was 81.3% in experiment [1]; 86.6% in experiment [2]; 102% in experiment [9]; 97.5% in experiment [3]; 127% in experiment [4]; 84% in [5]. Besides, the growth was 99.4% in [6], 113% in experiment [7] and 104% in experiment [8].
As to `CC(=O)Nc1ccc(-n2cnc3cc(-c4ccc(O)cc4)ccc32)cc1C`, the growth is 47.6% in experiment [1]; 57% in [2]; 36.4% in experiment [3]; 67.2% in [4]; -29.1% (active) in [5]; 47.5% in [6]. The growth was 55.7% in experiment [7] and 93.9% in [8].
Turning to `COc1ccc(/C=N/N=C(\C)c2ccc3c(c2)Nc2ccccc2S3)cc1O`, the growth is 35.9% in [1]; 49.2% in experiment [2]; 71.2% in experiment [10]; 41.1% in [3]; 74.1% in experiment [4]; 48.3% in [5]. Moreover, the values for the growth in experiment [6], in [7] and in experiment [8] were 63.9%, 73.9% and 99.9%, respectively.
As for `N#Cc1c(NC(=O)c2ccc(C(F)(F)F)cc2C(F)(F)F)sc2c1CCC(=O)C2`, the growth in experiment [1] is -50% (active); in experiment [2], -7.56% (active); in experiment [9] it was 7.49% (active); in [3] it was 12%; in [4], -61.5% (active); in experiment [5], -72.5% (active). Moreover, the values for the growth in experiment [7] and in experiment [8] were 4.38% (active) and -73.3% (active), respectively.
With `O=C(Cc1ccc2c(c1)CN(C1CCC(=O)NC1=O)C2=O)NCCc1ccccc1` (configuration not stated), the growth was 72.8% in experiment [1]; 11.4% in experiment [2]; 0.419% (active) in experiment [9]; 110% in [3]; -14.1% (active) in [4]; 35.4% in experiment [5]. Also, the growth is 20.3% in experiment [6], 6.47% (active) in experiment [7] and 0.214% (active) in experiment [8].
Consider `COC(=O)C[C@](O)(CCCC(C)(C)O)C(=O)O[C@H]1C(OC)=C[C@@]23CCC(=O)N2CCc2cc4c(cc2[C@@H]13)OCO4`, for which the growth in experiment [1] is 101%; in [2] it was 79.4%; in experiment [9], 93.1%; in experiment [3], 44.3%; in experiment [4] it was 116%; in experiment [5] it was 78.4%. In addition, the growth in [6] is 94.9%; in experiment [7], 97.9%; in experiment [8] it was 118%.
As to `O=C(N/N=C/c1ccc(B(O)O)o1)c1[nH]c2ccc(Br)cc2c1-c1ccccc1`, the growth was 24% in experiment [1]; 38.2% in experiment [2]; 44.3% in [9]; 11% in [3]; 58.9% in experiment [4]; -51% (active) in experiment [5]. Further, the growth was 41.6% in experiment [7] and -43.2% (active) in [8].

For the origin of these results see PubChem BioAssay (NCI).
